A selection: hits, their analogues and other compounds. The true share with any hit is near 31%.
CYP2C19 inhib – inhibitors of human CYP2C19; P33261; CYP2C19 Supersomes, luciferin-H EGE luminescence, 30 min; inhibition, % at 5 µM; hit rate 21% among 96,000; AID 778;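 active = CYP2C19 inhibition above a set limit at 5 µM in the primary screen, cut at about 50% in these data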
Target sequence (P33261 whole entry, looked up): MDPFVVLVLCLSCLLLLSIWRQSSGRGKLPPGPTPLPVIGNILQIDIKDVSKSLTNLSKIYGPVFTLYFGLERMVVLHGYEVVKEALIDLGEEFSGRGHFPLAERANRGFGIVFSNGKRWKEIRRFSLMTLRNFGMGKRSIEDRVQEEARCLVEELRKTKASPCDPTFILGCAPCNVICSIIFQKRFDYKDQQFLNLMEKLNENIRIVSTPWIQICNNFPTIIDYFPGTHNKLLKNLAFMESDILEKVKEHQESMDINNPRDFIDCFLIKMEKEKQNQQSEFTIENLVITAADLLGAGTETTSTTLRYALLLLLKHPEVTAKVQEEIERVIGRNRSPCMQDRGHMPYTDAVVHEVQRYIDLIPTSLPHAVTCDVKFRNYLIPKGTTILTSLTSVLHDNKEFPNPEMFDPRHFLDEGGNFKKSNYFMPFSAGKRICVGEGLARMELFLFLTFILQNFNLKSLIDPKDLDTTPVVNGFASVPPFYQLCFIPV
CYP2C9 act – CYP2C9 (human) activation; P11712; recombinant CYP2C9, luciferin-H conversion, luminescence; active compounds read high; factor 1 = untreated enzyme, 0 = blocked; activation factor at 5 µM; hit rate 1.4% among 96,000;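 active = activation factor of 2 or more for CYP2C9 at a 5 µM dose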
CYP2C9 inh – blocks human cytochrome P450 2C9; inhibition, % at 5 µM; hit rate 20% among 96,000; AID 777; P11712; CYP2C9 Supersomes, luciferin-H conversion, luminescence;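 active = blocking of liver enzyme CYP2C9 beyond about 50% at 5 µM, limit read from the data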
PLAP activator – activators of human placental alkaline phosphatase; P05187; purified PLAP enzyme, luminescent substrate read-out; active compounds read high; activation fold at 20 µM; hit rate 1.2% among 96,000; in the data active = activation fold above about 2
CYP2C19 act – activators of human cytochrome P450 2C19; activation factor at 5 µM; recombinant CYP2C19, luciferin-H EGE luminescence; active compounds read high; 0 = fully inhibited enzyme, 1 = untreated enzyme; 96,000 tested, under 10 active;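 active = activation factor of at least 2 at 5 µM in the primary screen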
Of the large screens only hits and unclear results are named; the others gave an inactive call.

O=c1c2ccccc2nc(CSc2ncnc3nc[nH]c23)n1-c1cccc(C(F)(F)F)c1	PLAP activator 2.1
O=S(=O)(Nc1nc2ccccc2nc1N1CCN(c2ccccn2)CC1)c1ccc(Cl)cc1	CYP2C9 inh 100
COc1cccc(-c2nnc(SCC(=O)N3CCCc4ccccc43)o2)c1	CYP2C19 inhib 95.0
CCOC(=O)Cc1c(C)nc2c(-c3cccc(Br)c3)c[nH]n2c1=O	CYP2C9 inh 73.6
O=C(CCCn1c(=S)[nH]c2ccccc2c1=O)NC1CCCC1	none
CC1CCCN(C(=O)Cn2c(-c3nonc3N)nc3ccccc32)C1 (configuration not stated)	none
Cc1nn(-c2ccccc2)c2sc(C(=O)N(CC(=O)NC3CCCC3)Cc3ccco3)cc12	CYP2C19 inhib 72, CYP2C9 inh 70
COc1ccc(N(CC(=O)Nc2cc(C)ccc2OC)S(=O)(=O)c2c(C)noc2C)cc1	CYP2C19 inhib 64, CYP2C9 inh 67
O=C(O)c1ccccc1C(=O)N1CCN(c2ccccc2)CC1	none
CCC(Sc1nc2c(cnn2-c2ccc(Cl)cc2)c(=O)[nH]1)C(=O)OC (configuration not stated)	none
Cc1[nH]c(C)c(C(=O)O)c1CNC1CCCCC1C (configuration not stated)	none
CCCOc1ccc(C(=O)CCC(=O)OCC(=O)Nc2cc(C)on2)cc1	none
O=C(Nc1ccc(F)cc1)c1cc(S(=O)(=O)N2CCCCC2)cs1	none
O=C(O)C1CCCCC1C(=O)Nc1nc(-c2cccs2)cs1 (configuration not stated)	none
O=C(NC1CCCCC1)C1CN(S(=O)(=O)c2ccccc2)CCN1S(=O)(=O)c1ccccc1 (configuration not stated)	none
COc1ccccc1CN1CCN(C(=O)c2ccncc2)CC1	CYP2C19 inhib 86.6
C=CCn1c(SCC(=O)NCc2ccco2)nc2sc3c(c2c1=O)CCC3	none
Cc1ccccc1C(=O)N1CCN(c2ccc([N+](=O)[O-])c(NCc3ccco3)c2)CC1	none
CC1(C)CCCC2=C1CC1C(=O)N(Cc3cccnc3)C(=O)C1C2 (configuration not stated)	none
CCCC(C)C(=O)Nc1ccc2c(c1)OCCO2 (configuration not stated)	none
CCN(c1ccc(NC(=O)COC(=O)c2ccc3ccccc3n2)cc1)C(C)C	none
CCN(CC)CCCN1C(=O)C(=O)/C(=C(/O)c2ccccc2)C1c1cc(OC)ccc1OC (configuration not stated)	none
Cc1ccc(N(CC(=O)NCc2ccccc2Cl)S(=O)(=O)c2cccs2)cc1	CYP2C19 inhib 64.1, CYP2C9 inh 65.0
COc1cccc(-c2cc(C(F)(F)F)nc(N3CCC(C)CC3)n2)c1	none
CCCC(C(=O)Nc1nccs1)c1ccccc1 (configuration not stated)	CYP2C19 inhib 54
O=C(NCC(=O)N(Cc1ccco1)C(C(=O)NC1CCCCC1)c1cccnc1)c1cccs1 (configuration not stated)	CYP2C19 inhib 57
CCOc1ccc2[nH]c(=O)c(CN(Cc3cccs3)Cc3nnnn3C(C)(C)C)cc2c1	none
c1cncc(-c2noc(-c3cccc4ccccc34)n2)c1	none
CC(=O)Oc1ccc(C)cc1-n1nc2ccccc2n1	none
COc1ccccc1OCCC(=O)OCCN1C(=O)c2ccccc2C1=O	CYP2C19 inhib 56.1
COc1ccc(OC)c(-c2nnc(SCC(=O)N3CCCc4ccccc43)o2)c1	CYP2C19 inhib 98.1
CCOC(=O)c1c(C)[nH]c(C(=O)O)c1C	none
CCN(CC)S(=O)(=O)c1cccc(C(=O)NC2CCCCC2)c1	CYP2C9 inh 57.6
CCSc1nnc(NC(=O)C(CC)Oc2ccccc2)s1 (configuration not stated)	CYP2C9 inh 79.6
CS(=O)(=O)N(CC(=O)Nc1ccccc1C(=O)NCCc1ccccc1)c1ccc2c(c1)OCCO2	CYP2C19 inhib 87, CYP2C9 inh 94
CCOc1ccc(C2CC(=O)NC(SCC(=O)OC)=C2C#N)cc1 (configuration not stated)	CYP2C9 inh 69
CNC(=S)Nc1ccc(Nc2ccccc2)cc1	none
Cc1ccccc1NC(=O)C(NS(=O)(=O)c1ccc2c(c1)c(=O)n(C)c(=O)n2C)c1ccccc1 (configuration not stated)	none
C=CCN1C(=O)C(O)(CC(=O)c2ccc(OC)cc2OC)c2cc(Br)ccc21 (configuration not stated)	CYP2C19 inhib 63.0, CYP2C9 inh 81.5
CCOc1ccc(-c2cc(CCCC(=O)NCc3ccco3)no2)cc1	none
COc1cccc(C2N(c3cccc(Cl)c3)C(=O)C3CCCN32)c1 (configuration not stated)	CYP2C19 inhib 70, CYP2C9 inh 88
O=C(COC(=O)c1ccc(N2CCCC2=O)cc1)NCc1ccco1	none
CN1C(=O)CSc2ccc(NC(=O)NCc3cccnc3)cc21	CYP2C19 inhib 56, CYP2C9 inh 72
CC(C)(C)c1cc(C(c2cccnc2)N2CCN(CCO)CC2)cc(C(C)(C)C)c1O (configuration not stated)	CYP2C19 inhib 79.9, CYP2C9 inh 96.0
CC(=O)c1ccc2c(c1)Nc1ccccc1S2	CYP2C9 inh 57
COc1ccc(OC)c(NC2c3ccccc3C(=O)N2c2cccnc2)c1 (configuration not stated)	CYP2C19 inhib 56.8, CYP2C9 inh 67.0
Cc1cc(S(=O)(=O)N2CCN=C2c2ccccc2)ccc1F	CYP2C19 inhib 94.8, CYP2C9 inh 64.6
O=C(CSc1nc2ccccc2c(=O)n1-c1ccccc1)NCc1ccc2c(c1)OCO2	none
Cc1cccc(C)c1N(CC(=O)Nc1cc(Cl)ccc1Oc1ccccc1)S(C)(=O)=O	CYP2C9 inh 66.0
Cc1[nH]nc2nc3c(c(OC(=O)c4ccccc4)c12)c(=O)n(C)c(=O)n3C	none
COc1cc(NC(=O)c2ccco2)c(OC)cc1NC(=O)Nc1ccccc1Cl	CYP2C19 inhib 84.7, CYP2C9 inh 59.9
CCOC(=O)COc1ccccc1C1Nc2ccccc2C(=O)N1c1cccc(Cl)c1 (configuration not stated)	CYP2C19 inhib 64
COC(=O)Cn1c(=O)cnc2ccccc21	none
Cc1cc2c3c(c1)C(C)(c1ccccc1)CC(C)(C)N3C(=O)C21C(C#N)=C(N)OC2=C1C(=O)CC(C)(C)C2 (configuration not stated)	CYP2C9 inh 59.1, PLAP activator 2
COc1cc(NS(=O)(=O)c2ccc(NC(C)=O)cc2)nc(OC)n1	none
O=C1CCCC(O)=C1C1C2=C(CCCC2=O)Oc2ccccc21 (configuration not stated)	none
FC(F)(F)c1cccc(N2CCN(Cc3ccoc3)CC2)c1	CYP2C19 inhib 67, CYP2C9 inh 54
COc1cccc2cc(C(=O)NCc3ccco3)c(=Nc3ccc(C(=O)O)cc3)oc12	none
Cc1csc(NC(=O)CNC(=O)OCc2ccccc2)n1	none
CCn1c(SCC(=O)NC2CCCCC2)nc2c(c1=O)SC(C)C2 (configuration not stated)	none
CCc1cc2c(NCCC(=O)O)ncnc2s1	none
CCN(CC)S(=O)(=O)c1csc(C(=O)NC2CCCCC2)c1	CYP2C9 inh 61.8
O=C1CC(c2cccc(Br)c2)c2cc3c(cc2N1)CCC3 (configuration not stated)	CYP2C9 inh 55
Cc1cccc(C)c1NC(=O)N1CCC(c2nc3ccccc3o2)CC1	none
Cc1cc(C)nc(SCC(=O)NC2=NN=C(c3ccc(Br)cc3)CS2)n1	CYP2C9 act 2.1
COc1ccc(C(=O)c2ccccc2)cc1Br	CYP2C9 act 2.2

Compound activity deposited in PubChem BioAssay by Sanford-Burnham Center for Chemical Genomics.
